# HCV inh = inhibitors of hepatitis C virus infection; Potency, µM (top dose mostly 41.8 µM), without a hit: top-dose activity change, negative = inhibition, most hits filed as inhibitors; Huh7.5.1 HCVcc-Cre infection, luciferase reporter, 44 h; 3.4% of 340,000 active; also: potency is read from the fitted curve at half-maximal effect; % is scaled to controls: 0 for no effect and ±100 for the full control effect
#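 Infectious HCV cell culture screen: compound-treated cells (1,000/well, pre-plated 4 h) are infected with HCVcc-Cre at roughly 0.5 moi and grown 44 h. Infection is quantified by luciferase signal after 15 min substrate incubation at room temperature.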
# Sm TGR inh = S. mansoni TGR enzyme inhibition; Q962Y6; purified TGR, DTNB reduction, TNB absorbance 405 nm; Potency, µM (top dose mostly 114 µM), for the others: at the top dose activity change, negative = inhibition, hits mostly inhibitors; 3% of 360,000 active; AID 485364; also: potency is read from the fitted curve at half-maximal effect; % is scaled to controls: 0 for no effect and ±100 for the full control effect; nearly all actives have a fitted effect of over 60% in size
#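 First, TGR (20 nM dispensed) and NADPH were mixed with compound. Second, a 15 min room-temperature incubation followed. Third, further NADPH and then DTNB were added to start the reaction. Finally, TNB absorbance was monitored kinetically.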
# HCMV inh = human cytomegalovirus inhibition. HFF cells, HCMV-luciferase reporter, 72 h; active compounds read low. activity change, negative = inhibition, % at 57.5 µM. 4.5% of 410,000 active. AID 1259415; in the data active = activity change below about -60%; inconclusive = no clear call, values can overlap the other calls; inactive = above about -39%; also: % is scaled to controls: 0 for no effect and ±100 for the full control effect
#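 Steps: HFFs plated, 16 h 37C; compounds added; HCMV-luciferase added to MOI 1 PFU/cell; 72 h 37C; OneGlo reagent, 5 min room temperature; luminescence read, normalized to controls.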
# Pf growth 48h = P. falciparum growth inhibition at 48 hours (one generation); 5.9% of 310,000 active; Potency, µM (series often up to 28.7 µM), inactives show at the top dose activity change, negative = inhibition, most hits filed as inhibitors; P. falciparum luciferase growth in erythrocytes, 48 h; also: potency is read from the fitted curve at half-maximal effect; % is scaled to controls: 0 for no effect and ±100 for the full control effect
#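 Firefly luciferase activity from engineered P. falciparum reports growth; inhibitors lower the luminescent signal. Cultures contained 2% hematocrit erythrocytes at 0.1% final parasitemia.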
# Pf growth 96h = inhibits malaria parasite growth, 96 h | P. falciparum luciferase reporter growth, 96 h | Potency, µM (top dose mostly 28.7 µM), for inactives: at the top dose activity change, negative = inhibition, actives largely listed as inhibitors | 6.9% of 320,000 active | AID 504834; also: potency is read from the fitted curve at half-maximal effect; % is scaled to controls: 0 for no effect and ±100 for the full control effect
#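 Cell-based qHTS: luciferase-tagged P. falciparum in erythrocytes (2% hematocrit, 0.05% parasitemia final) incubated with compounds for 96 hours, 37 C, 5% CO2; luciferase detection reagent then added and luminescence measured.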
# SARS PLpro yeast = inhibitors of SARS-CoV papain-like protease in yeast; S. cerevisiae expressing SARS-CoV PLpro, growth rescue; Potency, µM (series often up to 32.9 µM), for inactives: at the highest dose activity, positive = growth rescue, hits mostly activators; 0.19% of 330,000 active; calls by dose curve; also: potency is read from the fitted curve at half-maximal effect; 0% is about no effect; nearly all actives have a fitted effect of over 55% in size
# Numbers without * were called inactive; i = inactive; ? = inconclusive; · = no result shown; [ ] = remark or other dose. Compounds with a hit are over-represented: about 15% of the library has one in this group of screens. Unless noted, calls follow the shape of the dose curve; as a rule, active = well fitted curve in the direction sought with a large enough effect; inconclusive = small, poorly fitted or top-dose-only effect, or another doubt; inactive = no such curve, though single readings can be large; an effect the other way counts as inactive or inconclusive.
SMILES,HCV inh,Sm TGR inh,HCMV inh,Pf growth 48h,Pf growth 96h,SARS PLpro yeast
CCOc1cccc(CN2CCC(Oc3ccc(C(=O)N4CCCC4)cc3)CC2)c1,1%,-9%,18,?,?,-1%
COC(=O)CCCC1=CC2=C(c3ccccc3)C(=O)C(C)(OC(=O)C3CCCC3)C(=O)C2=CN1CCN1CCOCC1 (stereo unspecified),16%,35µM*,-6,?,?,-4%
N#Cc1cccnc1N1CCN(C(=O)c2cccc3c2C(=O)c2ccc(-c4ccc(Cl)c(C(F)(F)F)c4)cc2S3(=O)=O)CC1,?,·,·,·,·,-4%
O=C(c1ccc(C#Cc2ccccc2)o1)N1CCN(c2ccccn2)CC1,?,1%,?,-19%,8.3µM*,-16%
CCn1c(-c2cc(-c3ccc(OC(C)C)cc3)nc3ccccc23)n[nH]c1=S,-3%,0%,52,·,1.5µM*,9%
CCCCN(CC)CCNc1ncnc2onc(-c3ccc(Cl)cc3)c12,·,-5%,-18,·,·,·
COc1ccc(-c2nc(CN(C)C(C)c3ccon3)c(C)o2)c(C)c1C (stereo unspecified),10µM*,3%,?,?,22%,3%
Cc1ccc(S(=O)(=O)NCCSCc2ccco2)cc1,5%,?,-29,27%,8%,0%
COc1ccc(Cl)cc1-c1n[nH]c(=S)n1Cc1ccccc1,0%,0%,17,-1%,?,0%
Cc1cccc(N2CCN(C(=O)c3cc(S(=O)(=O)N4CCOCC4)cn3C)CC2)c1C,9%,6%,-21,?,?,-3%
CC1CC1C(=O)OCC(=O)Nc1ncc(Cl)cc1Cl (stereo unspecified),-1%,-13%,-11,-19%,16%,-3%
CCNC(=S)N(Cc1ccc2c(c1)OCO2)C1CC(=O)N(c2ccc(F)cc2)C1=O (stereo unspecified),5%,-1%,16,9.3µM*,?,-3%
CC(C)C(=O)N1CCN(c2ccccc2NC(=O)c2ccc([N+](=O)[O-])o2)CC1,?,?,-73*,0%,18%,-13%
Cc1nnc(SCc2nnc(-c3cccs3)o2)n1Cc1ccccc1,7%,1%,-7,i,?,4%
O=C(Nc1ccc2c(c1)OCO2)c1cc2nc(C3CC3)cc(C(F)(F)F)n2n1,-27%,-26%,-14,11%,0.042µM*,3%
O=C(CCS(=O)(=O)c1ccccc1)N1CCN(c2ccc(F)cc2)CC1,5%,-19%,38,74%,?,2%
CCOc1ccc(NC(=O)Nc2cc3c(cc2N2CCCCC2)n(C)c(=O)n3C)cc1,·,-14%,11,·,·,·
FC(F)(F)c1cc(-c2ccco2)nc(NCc2cccs2)n1,-29%,20µM*,46,-10%,?,-10%
O=S(=O)(Nc1cccc(Cl)c1)c1ccc2[nH]c3c(c2c1)CCCCCC3,·,-1%,-34,·,·,·
CC(C)Sc1ncc(Cl)c(C(=O)N(Cc2ccc(F)cc2)C2CCS(=O)(=O)C2)n1 (stereo unspecified),·,-7%,9,·,·,·
Cc1cc(-c2ccc(C(C)C)c(S(=O)(=O)N3CCC(C)CC3)c2)on1,6%,-7%,0,12µM*,?,-2%
CC1CCC/C=C/C(=O)c2c(O)cc(O)cc2CC(=O)O1 (stereo unspecified),-36%,7.9µM*,-105*,?,19%,1%
Cc1ccc2nc3c(c(Nc4ccccc4)c2c1)CCC3,?,0%,?,?,9.3µM*,-1%
COc1ccc(-c2nc(C)ncc2N=Nc2ccccc2)cc1,32µM*,14%,-35,9.3µM*,3.7µM*,2%
CCn1c(=N)n(CC(O)c2ccco2)c2ccccc21 (stereo unspecified),-3%,-4%,19,23%,81%,7%
Cc1c2c(nc3ccccc13)CCC(C(C)(C)C)C2 (stereo unspecified),?,13%,?,-17%,37%[5.75 µM],-3%
CC(C)CCC(O)(c1ccccc1)C(CN1CCOCC1)c1ccccc1 (stereo unspecified),?,-9%,-67*,2.9µM*,7%,-4%
O=c1cc2c(nn1Cc1ccccc1)-c1ccccc1CC2,7%,18%,-100*,?,?,-6%
N#CC1(C#N)CC(C=O)=C(N)C1(C#N)CC(=O)C12CC3CC(CC(C3)C1)C2 (stereo unspecified),8%,40µM*,-2,?,?,-10%
